According to PubChem BioAssay (NCI):
Compounds without any hit were thinned out: in the full panel of roughly 83,000, 20% have a hit.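 48-hour exposure, single concentration, 96-well plates; percent growth endpoint where 0 means no net growth. Active: below 10.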 The source made the active and inactive calls.

Legend:
Experiment in all cases: NCI-60 one-dose screen, 48 h (100 = growth as untreated, 0 = no growth, -100 = all killed)
Conditions in all cases: 10 µM unless noted
DU-145 prostate = system: DU-145 prostate
K-562 leukemia = system: K-562 leukemia
MALME-3M melanoma = system: MALME-3M melanoma
MDA-MB-231 breast = system: MDA-MB-231 breast
RXF 393 renal = system: RXF 393 renal
SF-268 CNS = system: SF-268 CNS
SF-295 CNS = system: SF-295 CNS
SF-539 CNS = system: SF-539 CNS
UACC-257 melanoma = system: UACC-257 melanoma
M14 melanoma = system: M14 melanoma
HCT-15 colon = system: HCT-15 colon
HT29 colon = system: HT29 colon
SNB-75 CNS = system: SNB-75 CNS
SNB-19 CNS = system: SNB-19 CNS
U251 CNS = system: U251 CNS
PC-3 prostate = system: PC-3 prostate
SK-MEL-5 melanoma = system: SK-MEL-5 melanoma
UACC-62 melanoma = system: UACC-62 melanoma
LOX IMVI melanoma = system: LOX IMVI melanoma
SK-MEL-28 melanoma = system: SK-MEL-28 melanoma

Measured: growth

O=[N+]([O-])c1cc([N+](=O)[O-])c(Nn2c3ccccc3c3ccccc32)c([N+](=O)[O-])c1
active: K-562 leukemia 6.42% | MALME-3M melanoma -16.2% | MDA-MB-231 breast -6.81% | RXF 393 renal -4.31% | SF-295 CNS -47.6% | SF-539 CNS 8.26% | UACC-257 melanoma -22.6% | M14 melanoma 1.91% | HCT-15 colon 2.82% | HT29 colon -4.7% | SNB-75 CNS -19.7% | U251 CNS 8.04% | PC-3 prostate -10.5% | SK-MEL-5 melanoma -75.9% | UACC-62 melanoma -16.7% | LOX IMVI melanoma 7.47%
inactive: DU-145 prostate 22.7% | SF-268 CNS 16.2% | SNB-19 CNS 25.8% | SK-MEL-28 melanoma 11.9%

CCN1C(=O)C(=C/C=C/c2ccccc2)C(=O)N(CC)C1=O
inactive: DU-145 prostate 76.4% | K-562 leukemia 79.4% | MALME-3M melanoma 82.5% | MDA-MB-231 breast 86.4% | RXF 393 renal 109% | SF-268 CNS 72.5% | SF-295 CNS 105% | SF-539 CNS 109% | UACC-257 melanoma 93.9% | M14 melanoma 82.5% | HCT-15 colon 62.6% | HT29 colon 66% | SNB-75 CNS 96.8% | SNB-19 CNS 69.9% | U251 CNS 54.9% | PC-3 prostate 61.7% | SK-MEL-5 melanoma 89.8% | UACC-62 melanoma 79% | LOX IMVI melanoma 17% | SK-MEL-28 melanoma 104%

O=[N+]([O-])c1cnc[nH]1
inactive: DU-145 prostate 116% | K-562 leukemia 123% | MALME-3M melanoma 112% | MDA-MB-231 breast 101% | RXF 393 renal 128% | SF-268 CNS 106% | SF-295 CNS 104% | SF-539 CNS 110% | UACC-257 melanoma 103% | M14 melanoma 119% | HCT-15 colon 112% | HT29 colon 95.1% | SNB-75 CNS 93.1% | SNB-19 CNS 104% | U251 CNS 99.6% | PC-3 prostate 96.5% | SK-MEL-5 melanoma 106% | UACC-62 melanoma 96.3% | LOX IMVI melanoma 97.8% | SK-MEL-28 melanoma 114%

Cc1cc(N(CCCl)CCCl)ccc1C=Nc1ccc(-c2csc(Cc3ccccc3)n2)cc1
inactive: DU-145 prostate 57.1% | K-562 leukemia 56.8% | MALME-3M melanoma 70.8% | MDA-MB-231 breast 83.3% | RXF 393 renal 83.8% | SF-268 CNS 65.6% | SF-295 CNS 13.4% | SF-539 CNS 49.3% | UACC-257 melanoma 46.2% | M14 melanoma 79.8% | HCT-15 colon 76.1% | HT29 colon 88.3% | SNB-75 CNS 50.3% | SNB-19 CNS 81.1% | U251 CNS 62.7% | PC-3 prostate 53% | SK-MEL-5 melanoma 84.1% | UACC-62 melanoma 48.6% | LOX IMVI melanoma 63.2% | SK-MEL-28 melanoma 90.5%

CC[C@H](C)[C@H](NC(=O)c1cccn1C)C(=O)N(C)[C@H](C[C@@H](OC(C)=O)c1nc(C(=O)N[C@@H](Cc2ccccc2)C[C@H](C)C(=O)OC)cs1)C(C)C
inactive: MALME-3M melanoma 73.6% | SF-268 CNS 19.1% | UACC-257 melanoma 51.8% | HCT-15 colon 12% | SNB-75 CNS 33.4% | SNB-19 CNS 35.4% | U251 CNS 12.3% | PC-3 prostate 21.2% | UACC-62 melanoma 40.4% | LOX IMVI melanoma 15.2% | SK-MEL-28 melanoma 68.8%
active: DU-145 prostate 5.31% | K-562 leukemia 6.81% | MDA-MB-231 breast -13.7% | RXF 393 renal 3.6% | SF-295 CNS 7.85% | SF-539 CNS -12.7% | M14 melanoma -0.428% | HT29 colon -18.1% | SK-MEL-5 melanoma -29.1%

Cn1cc(C2=C(c3cn(C4CCN(Cc5ccccn5)CC4)c4ccccc34)C(=O)NC2=O)c2ccccc21
inactive: DU-145 prostate 70% | K-562 leukemia 91.3% | MDA-MB-231 breast 79.8% | RXF 393 renal 90.9% | SF-268 CNS 82.8% | SF-295 CNS 97.1% | SF-539 CNS 89.6% | M14 melanoma 16.5% | HCT-15 colon 85.9% | HT29 colon 14.3% | SNB-75 CNS 57.8% | SNB-19 CNS 101% | U251 CNS 88.4% | PC-3 prostate 92.2% | SK-MEL-5 melanoma 69.2% | UACC-62 melanoma 13.7% | LOX IMVI melanoma 48.5% | SK-MEL-28 melanoma 18.7%
active: MALME-3M melanoma -3.24% | UACC-257 melanoma -0.885%

Cc1c(C)c([N+](=O)[O-])c(C)c(C)c1[N+](=O)[O-]
inactive: DU-145 prostate 108% | K-562 leukemia 102% | MALME-3M melanoma 138% | MDA-MB-231 breast 108% | RXF 393 renal 112% | SF-268 CNS 100% | SF-295 CNS 101% | SF-539 CNS 108% | UACC-257 melanoma 99.5% | M14 melanoma 115% | HCT-15 colon 100% | HT29 colon 100% | SNB-75 CNS 113% | SNB-19 CNS 103% | U251 CNS 99.2% | PC-3 prostate 105% | SK-MEL-5 melanoma 107% | UACC-62 melanoma 102% | LOX IMVI melanoma 106% | SK-MEL-28 melanoma 108%

c1ccc(CSC(c2ccccc2)c2ccccc2)cc1
inactive: DU-145 prostate 121% | K-562 leukemia 105% | MALME-3M melanoma 110% | MDA-MB-231 breast 119% | RXF 393 renal 119% | SF-268 CNS 112% | SF-295 CNS 114% | SF-539 CNS 105% | UACC-257 melanoma 105% | M14 melanoma 99.1% | HCT-15 colon 106% | HT29 colon 84.1% | SNB-75 CNS 119% | SNB-19 CNS 104% | U251 CNS 102% | PC-3 prostate 104% | SK-MEL-5 melanoma 112% | UACC-62 melanoma 103% | LOX IMVI melanoma 100% | SK-MEL-28 melanoma 143%

COC(=O)[C@@]1(C)CC[C@]2(C)CC[C@]3(C)C4=CC=C5C(=CC(=O)C(O)=C5C)[C@]4(C)CC[C@@]3(C)[C@@H]2C1
active: DU-145 prostate -96.7% | K-562 leukemia -54.4% | MALME-3M melanoma -87.3% | MDA-MB-231 breast -93.4% | RXF 393 renal -84% | SF-268 CNS -83.2% | SF-295 CNS -91.8% | SF-539 CNS -99.6% | UACC-257 melanoma -88.3% | M14 melanoma -94% | HCT-15 colon -83.7% | HT29 colon -74.1% | SNB-75 CNS -78.9% | SNB-19 CNS -94.2% | U251 CNS -97.4% | PC-3 prostate -88.5% | SK-MEL-5 melanoma -97.1% | UACC-62 melanoma -92.7% | LOX IMVI melanoma -90.5% | SK-MEL-28 melanoma -92.9%

Cc1ccc2c(C(C[N+](=O)[O-])c3cccs3)c(-c3ccccc3)[nH]c2c1 (stereo not given)
inactive: DU-145 prostate 28.1% | K-562 leukemia 10.8% | MALME-3M melanoma 50.9% | MDA-MB-231 breast 44.1% | RXF 393 renal 13.8% | SF-268 CNS 37.7% | UACC-257 melanoma 30% | M14 melanoma 19.4% | HCT-15 colon 20% | SNB-19 CNS 37.8% | U251 CNS 21% | PC-3 prostate 28% | SK-MEL-5 melanoma 36.3% | UACC-62 melanoma 38.3% | LOX IMVI melanoma 31.7% | SK-MEL-28 melanoma 49.4%
active: SF-295 CNS 7.69% | SF-539 CNS 6.62% | HT29 colon 9.87% | SNB-75 CNS -37.2%

CCCCCCCCCCCCCC[P+](CCCCCC)(CCCCCC)CCCCCC
active: DU-145 prostate -100% | MALME-3M melanoma -83.9% | MDA-MB-231 breast -38.3% | RXF 393 renal -97.7% | SF-268 CNS -4.6% | SF-295 CNS -68.4% | SF-539 CNS 5.67% | UACC-257 melanoma -34.6% | M14 melanoma -36.5% | HCT-15 colon 7.54% | HT29 colon -58.2% | SNB-75 CNS -31.4% | SNB-19 CNS 8.99% | U251 CNS -68.4% | PC-3 prostate -78.1% | SK-MEL-5 melanoma -100% | UACC-62 melanoma -28.1% | LOX IMVI melanoma -68.5% | SK-MEL-28 melanoma -97.8%
inactive: K-562 leukemia 39%

COc1ccc(N(CC(=O)NCCC[Te]c2ccccc2)C(=O)CNC(=O)OC(C)(C)C)cc1
inactive: DU-145 prostate 48.9% | K-562 leukemia 97% | MALME-3M melanoma 137% | RXF 393 renal 114% | SF-268 CNS 24.2% | UACC-257 melanoma 109% | HCT-15 colon 11.3% | SNB-75 CNS 57.9% | SNB-19 CNS 33% | U251 CNS 12.4% | SK-MEL-5 melanoma 41.4% | UACC-62 melanoma 89.2% | LOX IMVI melanoma 17.6% | SK-MEL-28 melanoma 105%
active: MDA-MB-231 breast 1.63% | SF-295 CNS -10.8% | SF-539 CNS -9.65% | M14 melanoma 9.09% | HT29 colon -36.8% | PC-3 prostate 8.59%

CC(=O)O[C@H]1CC[C@@]2(C)C(=CC[C@H]3[C@@H]4C[C@@H](N5CC5)[C@H](C(C)=O)[C@@]4(C)CC[C@@H]32)C1
inactive: DU-145 prostate 105% | K-562 leukemia 72.4% | MALME-3M melanoma 98.1% | MDA-MB-231 breast 91.4% | RXF 393 renal 103% | SF-268 CNS 93.2% | SF-295 CNS 97.5% | SF-539 CNS 88.8% | UACC-257 melanoma 112% | M14 melanoma 95.6% | HCT-15 colon 91.6% | HT29 colon 85.9% | SNB-75 CNS 79.2% | SNB-19 CNS 100% | U251 CNS 91.5% | PC-3 prostate 77.9% | SK-MEL-5 melanoma 85.2% | UACC-62 melanoma 92.8% | LOX IMVI melanoma 87.6% | SK-MEL-28 melanoma 102%

O=C1NC(=O)C(=Cc2cn(CCCCCCn3c4ccccc4c(=O)c4ccccc43)c3ccccc23)C(=O)N1
inactive: DU-145 prostate 96.8% | K-562 leukemia 77.4% | MALME-3M melanoma 95.8% | MDA-MB-231 breast 69.1% | RXF 393 renal 127% | SF-268 CNS 94.5% | SF-295 CNS 65.7% | SF-539 CNS 93% | UACC-257 melanoma 104% | M14 melanoma 94.1% | HCT-15 colon 75.1% | HT29 colon 97.2% | SNB-75 CNS 94.5% | SNB-19 CNS 86% | U251 CNS 90.4% | PC-3 prostate 84% | SK-MEL-5 melanoma 90.5% | UACC-62 melanoma 63.5% | LOX IMVI melanoma 83.8% | SK-MEL-28 melanoma 102%
